Bead autofluor: flagged as autofluorescent in microsphere protease counterscreen; fluorescence intensity (test concentration not listed); compound autofluorescence counterscreen, microsphere flow cytometry; stronger effect = higher value; AID 624483; actives 3.1% (n = 360,000); in the data active = fluorescence intensity above about 16000; inconclusive = no clear call, values can overlap the other calls
MazF activator: activators of E. coli MazEF toxin-antitoxin RNase, primary screen, biochemical, fluorescence, uHTS; actives 0.32% (n = 350,000); activation, % at 20 µM; Endoribonuclease toxin MazF (Escherichia coli (strain K12)), P0AE70; AID 504720, 2011; FAM/BHQ RNA-DNA oligo cleavage fluorescence, 5 h; in the data active = activation above about 50%
Target sequence (P0AE70 whole entry, looked up): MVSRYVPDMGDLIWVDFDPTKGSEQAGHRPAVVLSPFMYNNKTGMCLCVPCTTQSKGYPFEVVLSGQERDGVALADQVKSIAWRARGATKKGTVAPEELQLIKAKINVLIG
BoNT-F LC inh: BoNT/F light chain protease inhibitors, primary screen, biochemical, flow cytometry, MLPCN library. Botulinum neurotoxin type F light chain protease (Clostridium botulinum). Multiplex microsphere protease cleavage assay. inhibition, % at 10 µM. actives 0.22% (n = 360,000). AID 588497, 2011; in the data active = inhibition above about 35%, passing the limit was not always enough; inconclusive = no clear call, values can overlap the other calls; also: plate controls were buffer without enzyme for full effect and enzyme alone for no effect
BoNT A protease: BoNT/A light chain protease inhibitors, primary screen, biochemical, flow cytometry, MLPCN library | Botulinum neurotoxin type A light chain protease (Clostridium botulinum A str. ATCC 3502) | inhibition, % at 10 µM | multiplex microsphere protease substrate cleavage | actives 0.17% (n = 360,000) | AID 588499, 2011; also: plate controls were buffer without enzyme for full effect and enzyme alone for no effect
Anthrax LF inh2: Bacillus anthracis LF protease inhibitors, primary screen, biochemical, multiplex microsphere, MLPCN library. Lethal factor (Bacillus anthracis), P15917. multiplex microsphere protease cleavage assay. inhibition, % at 10 µM. actives 0.12% (n = 360,000). AID 588501, 2011; also: plate controls were buffer without enzyme for full effect and enzyme alone for no effect
* = called active by the depositor. Hits are enriched below; roughly 3.7% of the tested compounds scored in any of these assays. Rule as the data show it, unless noted: active = inhibition above about 30%; inconclusive = no clear call, values can overlap the other calls; inactive = below that.

Screening Cc1ccnc(NC2(C(F)(F)F)N=C(c3ccccc3)NC2=O)c1 (stereo not drawn) returned Bead autofluor 19679*, MazF activator -6, BoNT-F LC inh 5, BoNT A protease 3 and Anthrax LF inh2 -3.
Screening Cc1cc(Cl)ccc1OC(C)c1nnc(N)s1 (stereo not drawn) returned Bead autofluor 16493*, MazF activator -15, BoNT-F LC inh -1, BoNT A protease -1 and Anthrax LF inh2 -2.
Cc1ccc(-c2cc(C(=O)NCCN3CCOCC3)c3ccccc3n2)o1 was read as Bead autofluor 5959, MazF activator 5, BoNT-F LC inh -8, BoNT A protease 0 and Anthrax LF inh2 1.
For Cn1c(Sc2ccc(C(F)(F)F)cc2[N+](=O)[O-])nnc1-c1ccccc1 the results were Bead autofluor 18706*, MazF activator 3, BoNT-F LC inh 4, BoNT A protease 3 and Anthrax LF inh2 -6.
For Cc1nn(Cc2ccccc2)c(C)c1C(=O)N1CCN(S(=O)(=O)/C=C/c2ccccc2)CC1 the results were Bead autofluor inconclusive, MazF activator 6, BoNT-F LC inh 10, BoNT A protease -1 and Anthrax LF inh2 -3.
Screening Cc1ccc2c3c(c(SCC(=O)Nc4nonc4C)nc2c1)CCCC3 returned Bead autofluor 23233*, MazF activator 47, BoNT-F LC inh -1, BoNT A protease inconclusive and Anthrax LF inh2 -3.
`Cn1c2c(c(=O)n(C)c1=O)CN(Cc1ccccc1)CN2` gave Bead autofluor 5602, BoNT-F LC inh 4, BoNT A protease 0 and Anthrax LF inh2 -2.
For COc1ccc(Sc2nnc(Cc3ccccc3)c3ccccc23)cc1 the results were Bead autofluor 8347, MazF activator 1, BoNT-F LC inh -10, BoNT A protease -1 and Anthrax LF inh2 -3.
Screening Cc1ccc(C(=O)Nc2nnc(COCCO)s2)cc1 returned Bead autofluor 2887, BoNT-F LC inh 0, BoNT A protease 0 and Anthrax LF inh2 -1.
`Cc1sc(NC(=O)c2ccc(Cl)s2)c(C(N)=O)c1C` gave Bead autofluor 16138*, MazF activator 4, BoNT-F LC inh -2, BoNT A protease 0 and Anthrax LF inh2 -10.
Screening CCOC(=O)c1c(CS(=O)(=O)c2ccccc2)n(C)c2cc(Br)c(O)c(CN(C)C)c12 returned Bead autofluor 3485, MazF activator -8, BoNT-F LC inh -6, BoNT A protease 0 and Anthrax LF inh2 2.
`Cc1noc(C)c1CN(C(=S)NC1CC2CCC1C2)c1ccccc1` (stereo not drawn) gave Bead autofluor 4701, MazF activator -4, BoNT-F LC inh 42*, BoNT A protease 4 and Anthrax LF inh2 -6.
For O=c1[nH][nH]c2c1[C@H](c1ccc(Cl)cc1)O[C@H](C1CCCCC1)C2 the results were Bead autofluor 6304, BoNT-F LC inh -12, BoNT A protease 0 and Anthrax LF inh2 -4.
Screening Cc1ccc(P(=O)(CSC(=N)N)c2ccc(C)cc2)cc1 returned Bead autofluor 2371, MazF activator 3, BoNT-F LC inh -7, BoNT A protease 0 and Anthrax LF inh2 -3.
For CCOC(=O)N1CCC(NC(=O)CSc2cc(=O)n(CC)c3ccccc23)CC1 the results were Bead autofluor 21138*, MazF activator -11, BoNT-F LC inh 3, BoNT A protease 3 and Anthrax LF inh2 4.
For CCn1c(SCc2nc3ccccc3[nH]2)nnc1-c1ccc(OC)cc1 the results were Bead autofluor 23993*, MazF activator 0, BoNT-F LC inh -3, BoNT A protease -3 and Anthrax LF inh2 0.
For CCCNC(=O)c1cc(C2CCCCN2C(=O)c2ccc(OC)cc2)on1 (stereo not drawn) the results were Bead autofluor 3837, BoNT-F LC inh 5, BoNT A protease 0 and Anthrax LF inh2 -4.
COc1ccccc1OCCNC(=O)CN1C(=O)NC2(CCCC2)C1=O was read as MazF activator 6.
`CCN(CC)CCn1c(=N)n(CCOc2ccccc2)c2ccccc21` gave Bead autofluor 25371*, MazF activator 16, BoNT-F LC inh -10, BoNT A protease inconclusive and Anthrax LF inh2 -12.
C[n+]1c(/C=C/c2ccc(O)cc2)ccc2ccccc21 was read as Bead autofluor 3189, MazF activator -32, BoNT-F LC inh -85, BoNT A protease 1 and Anthrax LF inh2 -15.
Screening CCOc1ccc(C(=O)N2CCN(CC(=O)N3CCCC3)CC2)cc1OCC returned Bead autofluor 3465, MazF activator 12, BoNT-F LC inh -4, BoNT A protease -1 and Anthrax LF inh2 -8.
For CCc1c(C)sc(NC(=O)OC)c1C(N)=O the results were Bead autofluor 17066*, MazF activator -11, BoNT-F LC inh -1, BoNT A protease -1 and Anthrax LF inh2 2.
`Cc1ccc2c(c1)N(CC(=O)c1cccc(Cl)c1)C(=O)C(C)O2` (stereo not drawn) gave Bead autofluor 23986*, MazF activator 13, BoNT-F LC inh -2, BoNT A protease -2 and Anthrax LF inh2 -4.
Cc1ccc(Sc2nnc(Cc3ccccc3)c3ccccc23)cc1 was read as Bead autofluor 22795*, MazF activator 6, BoNT-F LC inh 0, BoNT A protease inconclusive and Anthrax LF inh2 -5.
`CCN1CCN(c2cc(N3CCCC3)c(F)cc2[N+](=O)[O-])CC1` gave Bead autofluor 10198, MazF activator 1, BoNT-F LC inh 2, BoNT A protease -1 and Anthrax LF inh2 0.
For COc1cc(OC)cc(C(=O)N2CCN(Cc3cccc(F)c3)CC2)c1 the results were Bead autofluor inconclusive, MazF activator 4, BoNT-F LC inh inconclusive, BoNT A protease inconclusive and Anthrax LF inh2 -20.
For COCCNc1nc2cc(-c3ccc(C)cc3)sc2c(=O)n1C the results were Bead autofluor 3732, BoNT-F LC inh -5, BoNT A protease 0 and Anthrax LF inh2 -6.
Screening CC(C)(C)c1ccc(CC(=O)N2CCC2(C)C(=O)NS(=O)(=O)c2cccc(F)c2)cc1 (stereo not drawn) returned Bead autofluor 3775, BoNT-F LC inh -2, BoNT A protease 0 and Anthrax LF inh2 -1.
`Cn1c(NC(=O)c2ccccc2)c(-c2ccccn2)c(=O)c2ccccc21` gave Bead autofluor 20450*, MazF activator -4, BoNT-F LC inh 1, BoNT A protease -1 and Anthrax LF inh2 3.
COCCNC(=O)C1(C(F)(F)F)CC(CCCO)CCCO1 (stereo not drawn) was read as Bead autofluor 3423, MazF activator 1, BoNT-F LC inh -3, BoNT A protease 0 and Anthrax LF inh2 0.
For O=C(CSc1nnc2scc(-c3ccc(Cl)cc3)n12)NCc1ccco1 the results were Bead autofluor 25480*, MazF activator 5, BoNT-F LC inh -10, BoNT A protease -7 and Anthrax LF inh2 -5.

Screening results from PubChem BioAssay.
